Reference: the supplement of paper PMC10849652
About 8,800 targets were measured; listed, in parts, are those with a hit and a random draw of the rest. About 0.5% of all pairs of compound and target were hits. Unmarked numbers belong to inactive results.

What was measured:
Assay in all cases: log2 fold change, soluble protein after heating vs DMSO (PISA); higher = thermal stabilisation; K562 lysate, 10 uM; active = over 0.2 and 3.5 SD of the protein, either way, in both replicates (recomputed)
[1] = compound: C=CC(=O)N1CCC[C@@H](n2nc(-c3ccc(Oc4ccccc4)cc3)c3c(N)ncnc32)C1 [ibrutinib]
Procedure, shortened: (§1)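 The values are log-two fold changes in thermal stability compared with solvent controls and come from duplicates. They were obtained by TMTpro 16plex LC-MS/MS, with channel sums equalised, on the supernatant after 21,000xg for 90 min. That supernatant came from crude K562 extract at 1 mg/mL protein treated with 10 μM compound for 30 min, heated for 3 min across 48°C-58°C, pooled and brought to 0.5% NP-40 at 4°C.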

[2] = compound: CC(=O)c1cnc2ccc(-c3cc(Cl)c(O)c(Cl)c3)nc2c1N[C@H]1CC[C@H](CN(C)C)CC1
Procedure, shortened: as §1

[3] = compound: CC(C)(C)Cn1c(N)nc2ccc(-c3[nH]c(C(C)(C)C)nc3-c3ccc(F)cc3)nc21 [ralimetinib]
Procedure, shortened: as §1

[4] = compound: CC(C)(O)CC(=O)NCCn1ccc2ncnc(Nc3ccc(Oc4cccc(C(F)(F)F)c4)c(Cl)c3)c21
Procedure, shortened: as §1

[5] = compound: CC(C)C1=C2N=C(C=C(N2N=C1)NCC3=CC=CC=C3)NCCCCCCN
Procedure, shortened: as §1

[6] = compound: CC1=C(C(CC(=O)N1)C2=CC=C(C=C2)C(F)(F)F)C(=O)NC3=C(C=C4C(=C3)C=NN4)F
Procedure, shortened: as §1

[7] = compound: CC1=C(C2=C(C=C1)C(=O)C3=CC=CC=C3N2CCCN)C
Procedure, shortened: as §1

[8] = compound: CC1=C(C=C(C=C1)NC(=O)C2=CC(=CC=C2)C(C)(C)C#N)NC3=CC4=C(C=C3)N=CN(C4=O)C
Procedure, shortened: as §1

[9] = compound: CC1=C(C=C(C=C1)NC(=O)C2=CC(=CC=C2)N(C)C)NC(=O)C3=CC=C(C=C3)O
Procedure, shortened: as §1

[10] = compound: CC1=CC=C(C=C1)SC2=C3C=C(SC3=CN=C2)C(=O)N
Procedure, shortened: as §1

Chain of UniProt Q01650 (Q01650 whole entry, looked up): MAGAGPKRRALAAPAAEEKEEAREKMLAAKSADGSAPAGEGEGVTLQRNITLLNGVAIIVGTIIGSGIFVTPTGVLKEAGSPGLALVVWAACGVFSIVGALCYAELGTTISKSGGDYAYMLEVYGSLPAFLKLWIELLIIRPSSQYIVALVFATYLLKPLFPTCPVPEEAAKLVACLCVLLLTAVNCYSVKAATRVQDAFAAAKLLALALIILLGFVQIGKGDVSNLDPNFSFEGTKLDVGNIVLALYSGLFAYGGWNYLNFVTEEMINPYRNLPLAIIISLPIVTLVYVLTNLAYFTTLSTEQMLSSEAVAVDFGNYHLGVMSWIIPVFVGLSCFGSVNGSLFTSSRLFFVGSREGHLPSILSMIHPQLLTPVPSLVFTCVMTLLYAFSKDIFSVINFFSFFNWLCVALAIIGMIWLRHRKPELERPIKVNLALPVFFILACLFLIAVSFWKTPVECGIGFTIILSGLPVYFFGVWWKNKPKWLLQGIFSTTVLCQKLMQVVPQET
Chain of UniProt P08047 (P08047 whole entry, looked up): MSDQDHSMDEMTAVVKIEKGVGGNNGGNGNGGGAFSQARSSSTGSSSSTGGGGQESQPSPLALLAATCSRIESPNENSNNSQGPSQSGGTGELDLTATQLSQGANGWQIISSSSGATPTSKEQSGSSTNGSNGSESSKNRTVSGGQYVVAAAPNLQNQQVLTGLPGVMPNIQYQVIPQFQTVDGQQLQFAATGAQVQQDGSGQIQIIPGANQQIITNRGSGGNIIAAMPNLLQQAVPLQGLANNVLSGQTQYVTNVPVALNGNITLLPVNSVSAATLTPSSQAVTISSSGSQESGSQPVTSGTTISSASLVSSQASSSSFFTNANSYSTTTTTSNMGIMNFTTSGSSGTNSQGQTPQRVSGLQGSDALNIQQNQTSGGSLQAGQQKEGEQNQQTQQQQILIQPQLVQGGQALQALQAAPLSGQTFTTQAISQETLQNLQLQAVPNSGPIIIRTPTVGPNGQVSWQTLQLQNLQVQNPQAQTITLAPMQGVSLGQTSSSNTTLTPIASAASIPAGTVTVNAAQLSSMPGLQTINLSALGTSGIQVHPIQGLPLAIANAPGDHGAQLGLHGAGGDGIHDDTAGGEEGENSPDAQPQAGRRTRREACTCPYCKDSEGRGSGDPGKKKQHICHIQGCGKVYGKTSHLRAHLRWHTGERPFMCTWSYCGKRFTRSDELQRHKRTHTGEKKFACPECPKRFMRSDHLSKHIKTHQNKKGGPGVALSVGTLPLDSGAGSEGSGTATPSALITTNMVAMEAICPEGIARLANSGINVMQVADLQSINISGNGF
Chain of UniProt Q9BWW4 (Q9BWW4 whole entry, looked up): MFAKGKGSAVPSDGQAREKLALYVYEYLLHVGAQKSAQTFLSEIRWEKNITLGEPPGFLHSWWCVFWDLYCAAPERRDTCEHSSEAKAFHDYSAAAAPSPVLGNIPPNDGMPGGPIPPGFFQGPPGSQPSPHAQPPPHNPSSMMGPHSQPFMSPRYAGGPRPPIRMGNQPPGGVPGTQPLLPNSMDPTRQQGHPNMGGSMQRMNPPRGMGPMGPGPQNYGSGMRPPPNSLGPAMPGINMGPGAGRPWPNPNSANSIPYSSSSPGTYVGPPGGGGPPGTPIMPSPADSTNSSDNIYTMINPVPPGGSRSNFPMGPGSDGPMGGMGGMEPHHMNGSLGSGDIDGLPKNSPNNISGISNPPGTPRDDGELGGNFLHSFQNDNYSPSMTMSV
Chain of UniProt Q6KCM7 (Q6KCM7 whole entry, looked up): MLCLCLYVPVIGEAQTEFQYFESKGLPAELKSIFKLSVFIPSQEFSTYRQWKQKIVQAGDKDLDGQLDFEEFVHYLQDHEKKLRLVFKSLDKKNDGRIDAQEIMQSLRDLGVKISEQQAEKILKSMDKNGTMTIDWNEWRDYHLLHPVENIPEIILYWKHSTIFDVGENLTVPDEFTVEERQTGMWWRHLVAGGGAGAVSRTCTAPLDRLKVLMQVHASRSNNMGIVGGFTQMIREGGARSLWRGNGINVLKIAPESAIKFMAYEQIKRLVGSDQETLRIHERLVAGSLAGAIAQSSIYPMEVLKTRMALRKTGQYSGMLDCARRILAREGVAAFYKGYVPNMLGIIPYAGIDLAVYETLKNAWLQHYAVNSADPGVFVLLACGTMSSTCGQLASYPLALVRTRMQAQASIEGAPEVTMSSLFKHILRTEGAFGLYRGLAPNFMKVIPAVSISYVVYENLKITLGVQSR
Chain of UniProt Q9NZ72 (Q9NZ72 whole entry, looked up): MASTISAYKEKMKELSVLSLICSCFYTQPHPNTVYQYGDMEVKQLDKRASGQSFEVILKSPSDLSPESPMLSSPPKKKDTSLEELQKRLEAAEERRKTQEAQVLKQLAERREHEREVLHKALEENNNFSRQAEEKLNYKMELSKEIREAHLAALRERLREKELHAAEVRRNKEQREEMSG
Chain of UniProt O43805 (O43805 whole entry, looked up): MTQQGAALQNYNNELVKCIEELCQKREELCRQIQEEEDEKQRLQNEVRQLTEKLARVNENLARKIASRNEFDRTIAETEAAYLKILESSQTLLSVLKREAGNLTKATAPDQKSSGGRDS
Chain of UniProt Q16563 (Q16563 whole entry, looked up): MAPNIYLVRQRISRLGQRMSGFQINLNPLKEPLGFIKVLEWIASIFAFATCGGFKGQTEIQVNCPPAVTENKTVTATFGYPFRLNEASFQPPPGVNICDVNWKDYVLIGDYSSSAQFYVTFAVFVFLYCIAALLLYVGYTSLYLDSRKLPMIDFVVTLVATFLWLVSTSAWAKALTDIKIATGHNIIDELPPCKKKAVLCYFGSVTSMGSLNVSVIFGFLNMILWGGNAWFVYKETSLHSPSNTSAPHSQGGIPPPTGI
Chain of UniProt Q13242 (Q13242 whole entry, looked up): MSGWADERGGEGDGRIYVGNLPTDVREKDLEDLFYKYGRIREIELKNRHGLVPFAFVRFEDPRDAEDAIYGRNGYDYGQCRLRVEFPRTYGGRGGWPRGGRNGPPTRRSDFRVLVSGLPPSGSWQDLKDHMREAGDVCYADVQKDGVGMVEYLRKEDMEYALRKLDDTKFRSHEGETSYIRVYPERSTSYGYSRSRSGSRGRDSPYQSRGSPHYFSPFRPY
Chain of UniProt P35610 (P35610 whole entry, looked up): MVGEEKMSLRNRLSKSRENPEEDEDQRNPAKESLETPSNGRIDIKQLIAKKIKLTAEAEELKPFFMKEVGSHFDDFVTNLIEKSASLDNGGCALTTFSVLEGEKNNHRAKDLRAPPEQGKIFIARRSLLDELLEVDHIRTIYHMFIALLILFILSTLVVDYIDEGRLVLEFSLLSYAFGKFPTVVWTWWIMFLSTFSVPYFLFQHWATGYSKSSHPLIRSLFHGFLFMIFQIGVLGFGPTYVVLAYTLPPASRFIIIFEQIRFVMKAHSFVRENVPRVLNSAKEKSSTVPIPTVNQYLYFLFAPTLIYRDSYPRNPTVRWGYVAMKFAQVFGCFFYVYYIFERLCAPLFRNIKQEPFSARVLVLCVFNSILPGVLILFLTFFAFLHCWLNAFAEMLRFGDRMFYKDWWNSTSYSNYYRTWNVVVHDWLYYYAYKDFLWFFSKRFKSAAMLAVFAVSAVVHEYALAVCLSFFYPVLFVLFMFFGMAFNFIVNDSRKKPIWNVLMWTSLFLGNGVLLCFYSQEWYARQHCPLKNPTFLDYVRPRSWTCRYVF
Chain of UniProt Q16594 (Q16594 whole entry, looked up): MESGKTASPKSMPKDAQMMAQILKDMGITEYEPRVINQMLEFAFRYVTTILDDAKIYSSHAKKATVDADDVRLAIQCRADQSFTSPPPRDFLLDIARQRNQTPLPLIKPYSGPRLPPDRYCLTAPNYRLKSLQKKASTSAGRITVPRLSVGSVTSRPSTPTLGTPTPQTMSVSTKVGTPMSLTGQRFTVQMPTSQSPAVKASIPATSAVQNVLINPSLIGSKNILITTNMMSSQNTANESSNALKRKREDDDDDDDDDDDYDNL
Chain of UniProt Q9UNE7 (Q9UNE7 whole entry, looked up): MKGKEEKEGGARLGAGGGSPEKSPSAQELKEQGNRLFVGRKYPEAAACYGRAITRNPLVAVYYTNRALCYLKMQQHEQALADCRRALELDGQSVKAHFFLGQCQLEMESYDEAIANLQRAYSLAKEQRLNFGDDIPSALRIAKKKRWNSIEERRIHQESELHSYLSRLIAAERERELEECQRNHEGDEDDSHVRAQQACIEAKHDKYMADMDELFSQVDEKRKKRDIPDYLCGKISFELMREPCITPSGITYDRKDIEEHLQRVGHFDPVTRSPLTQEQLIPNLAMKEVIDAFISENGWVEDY
Chain of UniProt P53985 (P53985 whole entry, looked up): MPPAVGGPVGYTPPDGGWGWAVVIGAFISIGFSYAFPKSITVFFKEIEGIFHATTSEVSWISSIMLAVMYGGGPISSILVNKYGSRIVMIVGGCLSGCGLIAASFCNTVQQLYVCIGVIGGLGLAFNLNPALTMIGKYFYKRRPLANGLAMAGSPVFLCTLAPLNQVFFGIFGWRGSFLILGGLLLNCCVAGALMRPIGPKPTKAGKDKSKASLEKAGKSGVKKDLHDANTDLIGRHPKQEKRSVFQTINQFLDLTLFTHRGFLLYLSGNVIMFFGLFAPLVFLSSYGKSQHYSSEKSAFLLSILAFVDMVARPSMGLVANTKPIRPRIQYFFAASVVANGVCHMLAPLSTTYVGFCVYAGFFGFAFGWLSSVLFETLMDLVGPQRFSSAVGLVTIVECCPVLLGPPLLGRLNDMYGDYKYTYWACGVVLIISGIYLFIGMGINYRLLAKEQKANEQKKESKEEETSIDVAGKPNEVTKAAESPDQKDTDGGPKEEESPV
Chain of UniProt Q99963 (Q99963 whole entry, looked up): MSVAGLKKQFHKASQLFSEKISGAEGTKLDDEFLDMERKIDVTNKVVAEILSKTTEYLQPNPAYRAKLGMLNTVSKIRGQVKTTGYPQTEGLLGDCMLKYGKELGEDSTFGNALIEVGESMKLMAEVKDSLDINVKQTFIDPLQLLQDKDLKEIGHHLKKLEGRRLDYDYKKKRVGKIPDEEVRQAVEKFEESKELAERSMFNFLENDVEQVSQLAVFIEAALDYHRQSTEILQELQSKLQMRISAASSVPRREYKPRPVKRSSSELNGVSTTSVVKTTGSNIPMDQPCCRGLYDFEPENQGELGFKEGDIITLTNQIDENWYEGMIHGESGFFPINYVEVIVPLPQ

Target	log2 fold change [1]	log2 fold change [2]	log2 fold change [3]	log2 fold change [4]	log2 fold change [5]	log2 fold change [6]	log2 fold change [7]	log2 fold change [8]	log2 fold change [9]	log2 fold change [10]
SHCBP1 (UniProt Q8NEM2)	-0.04	0.023	0.026	0.031	0.012	0.009	0.002	-0.008	0.056	-0.041
SLC25A38 (UniProt Q96DW6)	0.061	-0.108	-0.074	-0.003	-0.114	-0.153	-0.437	0.002	0.115	0.04
TAF9 (UniProt Q16594)	-0.028	0.044	0.033	-0.057	0.032	0.015	0.019	0.027	0.101	-0.023
SMG7 (UniProt Q92540)	0.019	0.041	-0.036	-0.13	0.066	-0.02	-0.01	-0.281	0.047	0.03
TAPT1 (UniProt Q6NXT6)	0.071	0.012	-0.029	-0.07	0.004	-0.019	-0.014	0.09	-0.004	-0.027
SSBP3 (UniProt Q9BWW4)	0.435 (active)	-0.024	0	-0.038	-0.02	-0.021	-0.018	-0.018	0	0.054
SPATA5 (UniProt Q8NB90)	0.013	-0.002	0.047	0.025	0.02	-0.009	0.009	0.002	0.042	0.012
SP1 (UniProt P08047)	0.04	0.017	-0.018	-0.049	-0.103	-0.013	0.061	0.22	0.017	-0.027
SYK (UniProt P43405)	-0.09	-0.041	-0.025	-0.103	0.051	-0.055	-0.114	-0.001	0.027	-0.065
SLC11A2 isoform 3 (UniProt P49281)	-0.032	-0.018	-0.038	-0.093	0.017	0.242	-0.001	0.094	0.001	0.003
SOAT1 (UniProt P35610)	0.043	0.017	0.151	-0.107	-0.055	-0.046	-0.022	0.1	-0.012	0.019
SMARCA4 (UniProt P51532)	0.021	-0.007	0.035	0.018	-0.009	-0.003	-0.032	-0.026	0.028	0.012
SYPL1 (UniProt Q16563)	0.015	0.004	0.018	-0.058	0	-0.025	-0.018	0.007	0.006	-0.005
STK38 (UniProt Q15208)	0.008	0.361 (active)	0.036	0.048	0.025	0.006	0.017	0.014	-0.003	0.002
SRSF9 (UniProt Q13242)	-0.009	-0.009	0.001	-0.031	-0.031	-0.019	-0.089	0.047	-0.028	-0.007
STMN3 (UniProt Q9NZ72)	0.006	-0.028	0.093	0.025	-0.089	-0.003	-0.059	0.012	-0.011	0.009
SSNA1 (UniProt O43805)	0.187	0.017	-0.049	0.012	0.003	-0.012	-0.026	0.013	0.02	-0.024
SPNS1 (UniProt Q9H2V7)	0.02	-0.001	0.005	-0.009	0.007	-0.009	-0.007	0.047	-0.029	0.012
SLC16A1 (UniProt P53985)	-0.023	0.002	0.015	0.015	0.003	-0.039	-0.03	0.042	0	-0.006
SLC25A25 isoform 3 (UniProt Q6KCM7)	-0.015	-0.028	0.011	0.021	0.018	0.022	-0.036	0.017	-0.012	0.034
SRSF2 (UniProt Q01130)	0.021	-0.009	0.034	-0.065	-0.013	-0.021	-0.015	0.016	0.028	-0.018
STUB1 (UniProt Q9UNE7)	0.015	0.011	0.005	0	-0.018	0.023	0.032	-0.012	-0.001	-0.019
TANK (UniProt Q92844)	0.042	0.086	-0.049	-0.003	0.044	0.061	0.018	0	0.054	0.002
TARDBP (UniProt Q13148)	-0.161	0.052	-0.004	-0.076	0.015	0.019	0.068	-0.059	0.01	0.019
SMC1B isoform 3 (UniProt Q8NDV3)	0.013	0.017	0.07	-0.029	0.001	-0.012	-0.001	0.021	0.026	-0.005
SLC7A5 (UniProt Q01650)	-0.011	-0.01	0.018	-0.042	0.036	-0.031	-0.003	0.075	-0.043	0
SLC25A17 (UniProt O43808)	-0.007	-0.043	0.047	-0.019	0.037	0.001	0.029	0.03	-0.01	0.044
SSB (UniProt E7ERC4)	0.14	-0.087	-0.009	-0.075	-0.046	0.062	0.014	0.239	0.093	-0.013
SH3GL3 isoform 3 (UniProt Q99963)	0.042	-0.104	-0.014	0.004	0.001	-0.017	-0.045	0.027	0.042	-0.102
SPATA5L1 (UniProt Q9BVQ7)	-0.007	0.02	0.037	-0.054	0.018	-0.004	-0.052	-0.007	0.026	-0.008
